From PubChem BioAssay (NCI)
This is part of a sample that, as a whole, favours compounds with a hit. Of some 83,000 tested, about 20% had one in any assay.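 For each line, cells grew in 96-well plates with the test compound present at a single concentration for 48 hours.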 A number with no mark means an inactive call. Calls of active or inactive are those of the source. How the source made its calls: active means growth percent below 10; inactive means the rest.

Columns and labels:
Assay in all cases: NCI-60 one-dose screen, 48 h (100 = growth as untreated, 0 = no growth, -100 = all killed)
Conditions in all cases: 10 µM unless noted
[1] = system: BT-549 breast
[2] = system: MDA-MB-435 melanoma
[3] = system: SW-620 colon
[4] = system: MCF7 breast
[5] = system: HCT-116 colon
[6] = system: HCC-2998 colon
[7] = system: KM12 colon

## COC(=O)c1ccc2[nH]c(O)c(C(=Nc3ccc(N(C)C(=O)CN4CCN(C)CC4)cc3)c3ccc(N)cc3)c2c1
[1]
  growth: 81.5%
[2]
  growth: 90.6%
[3]
  growth: 70.3%
[4]
  growth: 40.7%
[5]
  growth: 41.4%
[6]
  growth: 108%
[7]
  growth: 18.4%

## O=C(N/N=C/c1ccccc1Cl)c1cccc2ccccc12
[1]
  growth: 117%
[2]
  growth: 105%
[3]
  growth: 105%
[4]
  growth: 90.9%
[5]
  growth: 102%
[6]
  growth: 110%
[7]
  growth: 97.3%

## O=C(Nc1cccc2[nH]c(C(F)(F)F)nc12)c1ccc(F)cc1
[1]
  growth: 87.5%
[2]
  growth: 87.2%
[3]
  growth: 91.5%
[4]
  growth: 83.8%
[5]
  growth: 84.4%
[6]
  growth: 115%
[7]
  growth: 73.1%

## COc1cc(-c2cc3cnccc3c3nc(N)c4ccncc4c23)cc(OC)c1OC
[1]
  growth: 42.2%
[2]
  growth: 4.6% (active)
[3]
  growth: 46.8%
[4]
  growth: 29.8%
[5]
  growth: 35.1%
[6]
  growth: 70.1%
[7]
  growth: 48.1%

## CC1(C)NCCC[C@]2(C)[C@H]3CC=C4[C@@H]5C[C@](C)(COC(=O)c6ccccc6C(=O)O)CC[C@]5(C)CC[C@@]4(C)[C@]3(C)CC[C@@H]12
[1]
  growth: 72.4%
[2]
  growth: 62.4%
[3]
  growth: 67.2%
[4]
  growth: 41.1%
[5]
  growth: 16.5%
[6]
  growth: 73.4%
[7]
  growth: 55.2%

## O=C(NCCNCCO)c1cc([N+](=O)[O-])cc([N+](=O)[O-])c1O
[1]
  growth: 121%
[2]
  growth: 104%
[3]
  growth: 103%
[4]
  growth: 102%
[5]
  growth: 103%
[6]
  growth: 101%
[7]
  growth: 108%

## C/C(=N\Nc1ccc(Cl)cn1)c1ccc2ccccc2n1
[1]
  growth: 21.6%
[2]
  growth: 31.9%
[3]
  growth: 27.5%
[4]
  growth: 7.14% (active)
[5]
  growth: 6.22% (active)
[6]
  growth: 38.1%
[7]
  growth: 20.2%

## Cc1c(CN(C)C)cc(C(C)C)cc1C(C)C
[1]
  growth: 118%
[2]
  growth: 111%
[3]
  growth: 104%
[4]
  growth: 96.7%
[5]
  growth: 104%
[6]
  growth: 104%
[7]
  growth: 114%

## COC(=O)Nc1nc2ccc(C(=O)c3ccccc3N(C)C3COC3)cc2[nH]1
[1]
  growth: 60.4%
[2]
  growth: -42.1% (active)
[3]
  growth: 14.9%
[4]
  growth: 19%
[5]
  growth: 30.4%
[6]
  growth: 67.2%
[7]
  growth: 17%

## COC(=O)c1ccc2[nH]c(O)c(C(=Nc3ccc(N(C)C(=O)CN4CCN(C)CC4)cc3)c3ccc([N+](=O)[O-])cc3)c2c1
[1]
  growth: 49.1%
[2]
  growth: 49.9%
[3]
  growth: 54.7%
[4]
  growth: 30.6%
[5]
  growth: 20.4%
[6]
  growth: 66.7%
[7]
  growth: 16.2%

## C/C=C(/C)C(=O)OC1C=C(CO)C(=O)C(OC(=O)/C(C)=C\C)C1C(C)C (stereo not given)
[1]
  growth: -32.7% (active)
[2]
  growth: -78.7% (active)
[3]
  growth: -59% (active)
[4]
  growth: -16.6% (active)
[5]
  growth: -76.1% (active)
[6]
  growth: -85.9% (active)
[7]
  growth: -41.3% (active)

## COC(=O)c1ccc2[nH]c(O)c(C(=Nc3ccc(N(C)C(=O)CN4CCN(C)CC4)cc3)c3ccc4c(c3)OCO4)c2c1
[1]
  growth: 3.64% (active)
[2]
  growth: 21.2%
[3]
  growth: 0.696% (active)
[4]
  growth: 11.1%
[5]
  growth: 0.577% (active)
[6]
  growth: 16%
[7]
  growth: 4.89% (active)

## c1ccc(C(=NNc2nc3ccccc3o2)c2ccccn2)nc1
[1]
  growth: 18.7%
[2]
  growth: 25.2%
[3]
  growth: 29.7%
[4]
  growth: 6.93% (active)
[5]
  growth: 4.99% (active)
[6]
  growth: 44.3%
[7]
  growth: 24.6%

## CC(=O)N(N=O)c1ccc([N+](=O)[O-])cc1Cl
[1]
  growth: 71.7%
[2]
  growth: 66.7%
[3]
  growth: 71.6%
[4]
  growth: 52.2%
[5]
  growth: 44.9%
[6]
  growth: 76.6%
[7]
  growth: 69%

## CC#Cc1nc(Nc2cc(C)[nH]n2)c2ccccc2n1
[1]
  growth: -61.9% [100 µM] (active)
[2]
  growth: -44.4% [100 µM] (active)
[3]
  growth: -1.25% [100 µM] (active)
[4]
  growth: 6.03% [100 µM] (active)
[5]
  growth: -15.7% [100 µM] (active)
[6]
  growth: -86.3% [100 µM] (active)
[7]
  growth: -74.6% [100 µM] (active)

## COc1cc(NC(=O)CSc2nc3ccc(Cl)cc3c(=O)n2-c2ccc(F)cc2)cc(OC)c1OC
[1]
  growth: 95.9%
[2]
  growth: 90.8%
[3]
  growth: 95.4%
[4]
  growth: 87.5%
[5]
  growth: 79.4%
[6]
  growth: 105%
[7]
  growth: 85.2%

## COc1cc(CCNc2cnc3cc(N)cc(N)c3n2)cc(OC)c1
[1]
  growth: 113%
[2]
  growth: 115%
[3]
  growth: 111%
[4]
  growth: 96.9%
[5]
  growth: 103%
[6]
  growth: 139%
[7]
  growth: 106%

## CC(C)OC(=O)[C@H](C)N[P@@](=O)(OC[C@@]1(C)O[C@@H](n2cc(F)c(N)nc2=O)C[C@@H]1O[P@](=O)(N[C@@H](C)C(=O)OC(C)C)Oc1ccccc1)Oc1ccccc1
[1]
  growth: 75.9%
[2]
  growth: 86.6%
[3]
  growth: 61.1%
[4]
  growth: 50.3%
[5]
  growth: 88.2%
[6]
  growth: 46.7%
[7]
  growth: 76%

## CCc1ccc(C(=Nc2ccc(N(C)C(=O)CN3CCN(C)CC3)cc2)c2c(O)[nH]c3ccc(C(=O)OC)cc23)cc1
[1]
  growth: -87.9% (active)
[2]
  growth: -20.5% (active)
[3]
  growth: -67.3% (active)
[4]
  growth: -68.4% (active)
[5]
  growth: -67.9% (active)
[6]
  growth: -92% (active)
[7]
  growth: -60.8% (active)

## C/C(=N\Nc1cccc(Cl)n1)c1ccccn1
[1]
  growth: 22.9%
[2]
  growth: 31.3%
[3]
  growth: 32.5%
[4]
  growth: 10.1%
[5]
  growth: 10%
[6]
  growth: 32.6%
[7]
  growth: 25.8%

## C#CCCCCCCC[C@@H]1OC(=O)[C@H]([C@@H](C)CC)NC(=O)[C@@H]([C@@H](C)CC)NC(=O)CC(=O)[C@@H]1C
[1]
  growth: 104%
[2]
  growth: 107%
[3]
  growth: 101%
[4]
  growth: 99%
[5]
  growth: 94.8%
[6]
  growth: 109%
[7]
  growth: 105%

## CCOC(=O)c1c2c(cn1Cc1ccccc1)-c1oncc1CC2
[1]
  growth: 94.5%
[2]
  growth: 111%
[3]
  growth: 103%
[4]
  growth: 98.8%
[5]
  growth: 90.5%
[6]
  growth: 111%
[7]
  growth: 104%

## CCN(CC)CCCNc1c2ccc(Cl)cc2nc2ccc(OC)cc12
[1]
  growth: -20.4% (active)
[2]
  growth: -90.5% (active)
[3]
  growth: 3.44% (active)
[4]
  growth: -16.4% (active)
[5]
  growth: -4.77% (active)
[6]
  growth: -68.1% (active)
[7]
  growth: 0.483% (active)

## COC(=O)c1ccc(C(=Nc2ccc(N(C)C(=O)CN3CCN(C)CC3)cc2)c2c(O)[nH]c3ccc(C(=O)OC)cc23)cc1
[1]
  growth: 45.8%
[2]
  growth: 43.6%
[3]
  growth: 18.9%
[4]
  growth: 23.5%
[5]
  growth: 10.9%
[6]
  growth: 54.5%
[7]
  growth: 15.3%

## CC(C)(C)OC(=O)N1C/C(=C\c2ccccc2)C(=O)/C(=C/c2ccccc2)C1
[1]
  growth: 91.5%
[2]
  growth: 102%
[3]
  growth: 93.7%
[4]
  growth: 78.1%
[5]
  growth: 80.7%
[6]
  growth: 103%
[7]
  growth: 108%
